Laboratory results as given in PubChem BioAssay (EPA / NIEHS).
The source made the active and inactive calls. How the source made its calls: active means hit-call score of the fitted dose curve at least 0.9, where 1 is the maximum; inactive means score below 0.9.

Experiments:
[1] = read-out: Tissue Factor, F3 (gene 2152); assay: BSK_CASM3C_TissueFactor: BioMAP Diversity Plus: CASM3C Assay for Tissue Factor Biomarker Activity (AID 2283052); conditions: primary human coronary artery smooth muscle cells; actives raise or lower the signal;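 further: cell surface tissue factor protein level read by ELISA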
[2] = read-out: Urokinase-type plasminogen activator receptor (uPAR), PLAUR (gene 5329); assay: BSK_CASM3C_uPAR: BioMAP Diversity Plus: CASM3C Assay for Urokinase-type plasminogen activator receptor (uPAR) Biomarker Activity (AID 2283054); conditions: primary human coronary artery smooth muscle cells; actives raise or lower the signal;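 further: cell-surface uPAR protein level quantified by ELISA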
[3] = read-out: Vascular cell adhesion molecule 1 (VCAM1), VCAM1 (gene 7412); assay: BSK_CASM3C_VCAM1: BioMAP Diversity Plus: CASM3C Assay for Vascular cell adhesion molecule 1 (VCAM1) Biomarker Activity (AID 2283055); conditions: primary human coronary artery smooth muscle cells; actives raise or lower the signal;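 further: VCAM-1 protein level quantified by ELISA on the cells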
[4] = read-out: Collagen III, COL3A1 (gene 1281); assay: BSK_hDFCGF_CollagenIII: BioMAP Diversity Plus: hDFCGF Assay for Collagen III Biomarker Activity (AID 2283056); conditions: primary human foreskin fibroblasts; actives raise or lower the signal
Method in brief: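 Cells: human foreskin fibroblasts, primary. Dosing followed by 24 h incubation, then ELISA for collagen III. Both increases and decreases scored relative to DMSO.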

[5] = read-out: Epidermal growth factor receptor (EGFR), EGFR (gene 1956); assay: BSK_hDFCGF_EGFR: BioMAP Diversity Plus: hDFCGF Assay for Epidermal growth factor receptor (EGFR) Biomarker Activity (AID 2283057); conditions: primary human foreskin fibroblasts; actives raise or lower the signal
Method in brief: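 Measured by ELISA: EGFR levels on primary human foreskin fibroblasts 24 h after chemical treatment, analysed relative to DMSO with bidirectional fitting.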

[6] = read-out: Interleukin-8 (IL8), CXCL8 (gene 3576); assay: BSK_hDFCGF_IL8: BioMAP Diversity Plus: hDFCGF Assay for Interleukin-8 (IL8) Biomarker Activity (AID 2283058); conditions: primary human foreskin fibroblasts; actives raise or lower the signal
Method in brief: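 IL-8 levels from compound-treated primary human fibroblasts were read by ELISA at 24 h, with DMSO serving as baseline for bidirectional fitting.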

[7] = BSK_hDFCGF_Proliferation: Cell Proliferation Assessment in the BioMAP Diversity Plus: hDFCGF Assay (AID 2283059); conditions: primary human foreskin fibroblasts;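 further: curves fitted for both rise and fall of signal versus DMSO baseline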
Method in brief: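 Sub-confluent human foreskin fibroblast cultures receive test chemical […]. Relative cell number is quantified by sulforhodamine B staining (0.1%, after 10% TCA fixation) at 560 nm, with bidirectional fitting referenced to DMSO.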

[8] = read-out: Macrophage colony-stimulating factor (MCSF), CSF1 (gene 1435); assay: BSK_hDFCGF_MCSF: BioMAP Diversity Plus: hDFCGF Assay for Macrophage colony-stimulating factor (MCSF) Biomarker Activity (AID 2283060); conditions: primary human foreskin fibroblasts; actives raise or lower the signal
Method in brief: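 M-CSF levels, determined by ELISA, are taken at 24 h after dosing human skin fibroblasts. Responses in either direction are fitted with DMSO serving as the baseline.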

[9] = BSK_hDFCGF_SRB: Viability Assessment in the BioMAP Diversity Plus: hDFCGF Assay (AID 2283061); conditions: primary human foreskin fibroblasts;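 further: cells exposed to compound for 24 h before the read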
Method in brief: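 Cells were dosed with test chemical, cultured 24 h, fixed with 10% TCA, then stained with 0.1% SRB and read at 560 nm. The fibroblasts were human foreskin primary cells, and DMSO served as baseline.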

[10] = read-out: TIMP metallopeptidase inhibitor 1 (TIMP1), TIMP1 (gene 7076); assay: BSK_hDFCGF_TIMP1: BioMAP Diversity Plus: hDFCGF Assay for TIMP metallopeptidase inhibitor 1 (TIMP1) Biomarker Activity (AID 2283062); conditions: primary human foreskin fibroblasts; actives raise or lower the signal
Method in brief: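 Fibroblasts from human foreskin are treated with test chemical and harvested at 24 h. TIMP-1 is quantified by ELISA, and gain or loss of signal is scored against DMSO.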

[11] = read-out: Monokine induced gamma interferon (MIG), CXCL9 (gene 4283); assay: BSK_hDFCGF_MIG: BioMAP Diversity Plus: hDFCGF Assay for Monokine induced gamma interferon (MIG) Biomarker Activity (AID 2283063); conditions: primary human foreskin fibroblasts; actives raise or lower the signal
Method in brief: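 MIG signal, determined by ELISA, reflects 24 h chemical exposure of human skin primary fibroblasts. DMSO serves as negative control and baseline.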

[12] = read-out: Matrix Metallopeptidase 1 (MMP1), MMP1 (gene 4312); assay: BSK_hDFCGF_MMP1: BioMAP Diversity Plus: hDFCGF Assay for Matrix Metallopeptidase 1 (MMP1) Biomarker Activity (AID 2283064); conditions: primary human foreskin fibroblasts; actives raise or lower the signal
Method in brief: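 Primary human foreskin fibroblasts in the hDFCGF system were dosed with test chemical, and MMP1 was measured by ELISA 24 h later. Values come from bidirectional curve fitting against the DMSO baseline.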

[13] = read-out: Vascular cell adhesion molecule 1 (VCAM1), VCAM1 (gene 7412); assay: BSK_hDFCGF_VCAM1: BioMAP Diversity Plus: hDFCGF Assay for Vascular cell adhesion molecule 1 (VCAM1) Biomarker Activity (AID 2283065); conditions: primary human foreskin fibroblasts; actives raise or lower the signal;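 on AC50: VCAM-1 protein level quantified by ELISA after 24 h chemical exposure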
Method in brief: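 Cells are dosed, cultured for 24 h, then VCAM-1 is quantified by ELISA; signal increases and decreases are both fitted relative to DMSO.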

[14] = read-out: Plasminogen activator inhibitor-1 (PAI1), SERPINE1 (gene 5054); assay: BSK_hDFCGF_PAI1: BioMAP Diversity Plus: hDFCGF Assay for Plasminogen activator inhibitor-1 (PAI1) Biomarker Activity (AID 2283066); conditions: primary human foreskin fibroblasts; actives raise or lower the signal
Method in brief: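 PAI-1 levels, determined by ELISA, served as the endpoint in human foreskin fibroblast cultures exposed to compound for 24 h, with DMSO as baseline.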

[15] = read-out: Intercellular Adhesion Molecule 1 (ICAM1), ICAM1 (gene 3383); assay: BSK_KF3CT_ICAM1: BioMAP Diversity Plus: KF3CT Assay for Intercellular Adhesion Molecule 1 (ICAM1) Biomarker Activity (AID 2283067); conditions: primary human keratinocytes with fibroblasts; actives raise or lower the signal
Method in brief: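 Dose the keratinocyte/fibroblast co-culture, wait 24 h, measure ICAM-1 by ELISA, then fit increases or decreases against DMSO. Cytotoxicity is checked in parallel cultures by SRB total-protein staining.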

[16] = read-out: Interferon-gamma inducible Protein 10 (IP10), CXCL10 (gene 3627); assay: BSK_KF3CT_IP10: BioMAP Diversity Plus: KF3CT Assay for Interferon-gamma inducible Protein 10 (IP10) Biomarker Activity (AID 2283068); conditions: primary human keratinocytes with fibroblasts; actives raise or lower the signal
Method in brief: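 ELISA read-out of IP-10 after 24 h chemical dosing of human skin primary co-culture (keratinocytes, foreskin fibroblasts). Gain or loss of signal relative to DMSO, bidirectional curve fit.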

[17] = BSK_KF3CT_SRB: Viability Assessment in the BioMAP Diversity Plus: KF3CT Assay (AID 2283069); conditions: primary human keratinocytes with fibroblasts;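 further: total protein by sulforhodamine B staining as a cytotoxicity measure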
Method in brief: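 Human primary keratinocyte plus foreskin fibroblast co-culture exposed to chemicals for 24 h. Total protein measured by 0.1% sulforhodamine B staining after 10% TCA fixation, read at 560 nm; bidirectional fitting versus DMSO baseline.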

[18] = read-out: Interleukin-1 alpha (IL1a), IL1A (gene 3552); assay: BSK_KF3CT_IL1a: BioMAP Diversity Plus: KF3CT Assay for Interleukin-1 alpha (IL1a) Biomarker Activity (AID 2283070); conditions: primary human keratinocytes with fibroblasts; actives raise or lower the signal
Method in brief: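 Human keratinocyte plus foreskin fibroblast primary co-culture, sampled 24 h after chemical dosing. IL-1a measured by ELISA; responses fitted bidirectionally against DMSO baseline (negative control), so gain or loss of signal both count.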

[19] = read-out: TIMP metallopeptidase inhibitor 2 (TIMP2), TIMP2 (gene 7077); assay: BSK_KF3CT_TIMP2: BioMAP Diversity Plus: KF3CT Assay for TIMP metallopeptidase inhibitor 2 (TIMP2) Biomarker Activity (AID 2283071); conditions: primary human keratinocytes with fibroblasts; actives raise or lower the signal
Method in brief: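 Keratinocyte–fibroblast co-culture, 24 h exposure; TIMP-2 ELISA, DMSO-normalised bidirectional fit. Parallel SRB (0.1%, TCA-fixed, 560 nm) total-protein staining gauges cytotoxicity.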

Measured: AC50

O=C1OC[C@H](Cc2cccc(O)c2)[C@H]1Cc1cccc(O)c1
inactive: [1] | [2] | [3] | [4] | [5] | [6] | [7] | [8] | [9] | [10] | [11] | [12] | [13] | [14] | [15] | [16] | [17] | [18] | [19]

CC=Cc1ccc(OCC)c(O)c1
inactive: [1] | [2] | [3] | [4] | [5] | [6] | [7] | [8] | [9] | [10] | [11] | [12] | [13] | [14] | [15] | [16] | [17] | [18] | [19]

CCCCCC(C=O)=Cc1ccccc1
active: [1] 20 µM | [2] 39.3 µM | [3] 31.2 µM | [4] 31 µM | [7] 31.4 µM | [9] 31.5 µM | [12] 0.146 µM | [13] 20 µM | [15] 33.1 µM | [16] 30.4 µM | [17] 36.5 µM | [18] 20 µM | [19] 30 µM
inactive: [5] | [6] | [8] | [10] | [11] | [14]

CC(C=O)Cc1ccc(C(C)(C)C)cc1 (centres undefined)
active: [1] 20 µM | [2] 33.7 µM | [3] 27.3 µM | [5] 32.1 µM | [7] 29.1 µM | [8] 29.5 µM | [9] 35.5 µM | [10] 31.9 µM | [14] 27.4 µM | [19] 32.4 µM
inactive: [4] | [6] | [11] | [12] | [13] | [15] | [16] | [17] | [18]

CC(CN=Cc1ccccc1O)N=Cc1ccccc1O (centres undefined)
inactive: [1] | [2] | [3] | [4] | [5] | [6] | [7] | [8] | [9] | [10] | [11] | [12] | [13] | [14] | [15] | [16] | [17] | [18] | [19]

O=C1c2ccccc2C(=O)c2c(O)ccc(O)c21
inactive: [1] | [4] | [5] | [6] | [9] | [10] | [11] | [12] | [13] | [15] | [16] | [17] | [18] | [19]
active: [2] 4.99 µM | [3] 5.44 µM | [7] 3.14 µM | [8] 1.38 µM | [14] 4.59 µM
